# Measured values taken from paper PMC5540273 (PLoS ONE, 2017).
# Read-outs that look alike come from different tables or passages of the source.
# Columns and labels:
# GRK2 = tested on: T1, GRK2; conditions: concentration: 1 μM, replicates: in singlicate; n = 1
# T1 construct: gene ADRBK1
# GRK3 = tested on: T2, GRK3; conditions: concentration: 1 μM, replicates: in singlicate; n = 1
# T2 construct: gene ADRBK2
# GRK4 = conditions: concentration: 1 μM, replicates: in singlicate; n = 1
# GRK7 = conditions: concentration: 1 μM, replicates: in singlicate; n = 1
# GSK3A = conditions: concentration: 1 μM, replicates: in singlicate; n = 1
# GSK3B = conditions: n = 1
# HASPIN = tested on: T3, HASPIN; conditions: concentration: 1 μM, replicates: in singlicate; n = 1
# T3 construct: gene GSG2
# HCK = conditions: concentration: 1 μM, replicates: in singlicate; n = 1
# HIPK1 = conditions: concentration: 1 μM, replicates: in singlicate; n = 1
# HIPK2 = conditions: concentration: 1 μM, replicates: in singlicate; n = 1
# [1] = concentration: 1 μM, replicates: in singlicate
# 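Note: KINOMEscan kinase panel screen.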
Structure (SMILES),%Inh (GRK2) [%],%Inh (GRK3) [%],%Inh (GRK4) [%],%Inh (GRK7) [%],%Inh (GSK3A) [%],%Inh (GSK3B; [1]) [%],%Inh (HASPIN) [%],%Inh (HCK) [%],%Inh (HIPK1) [%],%Inh (HIPK2) [%],%Inh (GSK3B; 1 µM) [%]
COc1cc2ncn(-c3cc(OCc4ccc(S(C)(=O)=O)cc4)c(C(N)=O)s3)c2cc1OC [GW869979],45,0,1,0,3,0,40,0,0,9,–
CCn1c(-c2ccoc2)nc2cnccc21 [SB-733887],0,0,0,93.9,35,22,37,0,0,0,–
COc1cc(Nc2nccc(N3CCC(NC(=O)C(C)c4ccc(Cl)cc4)C3)n2)cc(OC)c1OC (stereo not shown) [GSK1379757],0,17,37,0,0,0,21,11,0,0,–
O=C1NC(=O)C(c2ccccc2)=C1Nc1cccc(O)c1 [SB-390534],0,0,3,0,30,–,6,6,8,18,20
Cl.c1ccc(Cn2cnc3cc(Nc4ncnc5ccccc45)ccc32)cc1 [GW272142],0,50,0,0,0,1,0,0,0,0,–
CCC(=O)c1c(-c2ccccc2)c2cc(Cl)ccc2c(=O)n1Cc1cc(S(C)(=O)=O)n(CCC(C)(C)O)n1,0,0,0,29,0,0,43,10,33,29,–
O=c1cc(N2CCOCC2)nc2n(Cc3ccc(F)c(Cl)c3)ccn12 [GSK2297099],0,0,0,0,0,8,0,0,7,0,–
O=C(NCc1cccs1)c1cc(C(=O)c2c(Cl)cccc2Cl)c[nH]1 [GW823670],16,25,8,0,0,0,0,25,17,0,–
CN(C)c1cc(-c2ccc3c(N)n[nH]c3c2)nc(N)n1 [GSK2219329],0,0,0,0,0,5,0,0,0,0,–
Cc1ccc(Oc2ccc(Nc3ncnc4cc[nH]c34)cc2C)cn1,0,28,0,44,0,0,8,16,20,11,–
CCC(=O)c1c(-c2ccccc2)c2cc(Cl)ccc2c(=O)n1Cc1ccc(C(=O)O)cc1,0,0,16,0,3,0,42,0,10,0,–
COc1cc(Nc2nccc(N3CCC(NC(=O)C4COc5ccccc5O4)C3)n2)cc(OC)c1OC (stereo not shown) [GSK1379761],0,38,0,0,0,3,55,0,0,0,–
CN1C(=O)C(Nc2ccccc2)=C(c2ccccc2)C1=O [SB-300079],0,0,0,0,9,3,15,13,28,9,–
CCS(=O)(=O)c1ccc(OC)c(Nc2ncc(-c3ccc(F)cc3)o2)c1.Cl [GW591947],0,0,0,0,8,0,0,0,33,0,–
Nc1ncnc2c1ncn2-c1cccc(F)c1 [SKF-97560],61,40,0,4,18,13,45,0,12,16,–
COC(=O)c1c(-c2ccccc2)c2cc(C)ccc2c(=O)n1Cc1ccccc1,0,0,28,0,0,0,0,0,0,0,–
Nc1n[nH]c2ncc(-c3ccccc3)cc12 [SB-517081],0,22,21,0,34,–,0,0,0,0,20

Structure (SMILES),%Inh (GRK2) [%],%Inh (GRK3) [%],%Inh (GRK4) [%],%Inh (GRK7) [%],%Inh (GSK3A) [%],%Inh (GSK3B; [1]) [%],%Inh (HASPIN) [%],%Inh (HCK) [%],%Inh (HIPK1) [%],%Inh (HIPK2) [%],%Inh (GSK3B; 1 µM) [%]
COc1cc2nccc(Nc3cccc(Oc4ccccc4)c3)c2cc1OC.Cl [GW284543],28,16,7,0,5,0,11,44,0,25,–
COc1cc2nccc(Nc3ccc(OCc4ccc(NC(C)=O)cc4)cc3)c2cc1OC.Cl [GW440135],0,17,23,4,0,0,18,0,0,0,–
CCC(=O)c1c(-c2ccccc2)c2cc(Cl)ccc2c(=O)n1Cc1cc(S(C)(=O)=O)n(CC(F)F)n1,0,0,4,0,0,0,26,0,25,0,–
Cc1nnc(-c2ccc(C)c(-c3ccc(C(=O)O)cc3)c2)o1 [GW608005],0,0,0,0,7,0,0,0,0,0,–
CCCNC(=O)Nc1ccc(Oc2ncnc3ccn(C)c23)cc1,40,0,6,29,0,21,41,7,35,29,–
Nc1nccc2scc(-c3ccc4c(c3)CCN4C(=O)Cc3ccccc3)c12 [GSK2576924],4,100,0,0,11,2,0,0,0,0,–
COc1cccc(-n2cnc3c(N)ncnc32)c1 [SKF-97416],0,11,10,27,0,35,0,8,18,22,–
O=C(Nc1ccc2c(c1)OCO2)NC1CCN(c2ccnc(NCc3ccc(F)cc3)n2)CC1 [GSK1379859],0,0,0,0,2,8,0,0,0,0,–
C[C@@H]1CC[C@H](C(=O)NC2CCCCC2)CN1c1cc(-c2ccc3c(N)n[nH]c3c2)nc(N)n1 [GSK2291363],0,32,45,0,5,17,2,0,9,0,–
O=C(Nc1n[nH]c2nc(-c3ccccc3)c(Br)cc12)C1CC1 [SB-708998],12,0,14,0,90.3,–,0,0,0,0,15
Nc1nc(-c2ccccc2F)c(-c2ccnc3ccccc23)s1 [GW560459],0,50,0,0,3,0,25,0,0,0,–
CCc1nc(-c2cccc(C)c2)c(-c2ccncc2)s1,0,0,0,0,27,0,0,21,30,0,–
CCCC(=O)Nc1n[nH]c2ncc(-c3cccc4ccccc34)cc12 [SB-642057],0,0,0,0,87,–,0,1,0,0,33
Nc1n[nH]c2nnc(-c3ccccc3)c(-c3ccccc3)c12 [GW554060],0,44,6,0,91,–,10,0,50,86,42
CN1C(=O)C(Nc2cc(Cl)c(O)c(Cl)c2)=C(c2ccc(Cl)cc2)C1=O [SB-404321],22,28,96.7,0,0,0,0,0,0,38,–
Cc1nc(N(C)[C@H]2CN(C(=O)CC#N)CC[C@H]2C)c2cc[nH]c2n1,0,0,0,0,9,0,0,0,6,0,–
Cc1nn2c(=O)cc(N3CCOCC3)nc2n1Cc1cccc(Cl)c1Cl [GSK2342769],0,83,2,0,10,13,8,0,0,0,–
